Assay results taken from the supplement of paper PMC6555819.

What was measured:
Test in all cases: PBM binding z-score (relative to random genomic background probes); higher = stronger binding; sequences stand for … in GC…GCGATTGACAGCGTAGAATGAAGG
[1] = tested on: FXR:RXRa (NR concentration 270 nM, RXRa partner concentration 90 nM)
Procedure, shortened: (§1)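 Custom Agilent 4×180K protein-binding microarrays carried double-stranded probes, each with a 34-nt variable region. These regions held direct-repeat seeds, single-nucleotide variants, half-site ablations and random human genomic background sequences. Ligand-free nuclear receptor dimers were incubated on the arrays for 1 h, antibodies against each partner (one per run) detected binding, and scanned fluorescence was regression-normalized. Binding z-scores take the random background probes as reference.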

[2] = tested on: LXRa:RXRa (NR concentration 270 nM, RXRa partner concentration 90 nM)
Procedure, shortened: as §1

[3] = tested on: LXRa homodimer (NR concentration 270 nM)
Procedure, shortened: as §1

[4] = tested on: LXRb:RXRa (NR concentration 270 nM, RXRa partner concentration 90 nM)
Procedure, shortened: as §1

[5] = tested on: LXRb homodimer (NR concentration 270 nM)
Procedure, shortened: as §1

[6] = tested on: PPARa:RXRa (NR concentration 270 nM, RXRa partner concentration 90 nM)
Procedure, shortened: as §1

[7] = tested on: PPARg:RXRa (NR concentration 180 nM, RXRa partner concentration 90 nM)
Procedure, shortened: as §1

[8] = tested on: PPARg:RXRa 270nM:90nM, anti-RXR (NR concentration 270 nM, RXRa partner concentration 90 nM)
Procedure, shortened: as §1

[9] = tested on: PPARg:RXRa 30nM:10nM, anti-RXR (NR concentration 30 nM, RXRa partner concentration 10 nM)
Procedure, shortened: as §1

[10] = tested on: PPARg:RXRa 90nM:30nM, anti-RXR (NR concentration 90 nM, RXRa partner concentration 30 nM)
Procedure, shortened: as §1

| Sequence | PBM binding z-score [1] | PBM binding z-score [2] | PBM binding z-score [3] | PBM binding z-score [4] | PBM binding z-score [5] | PBM binding z-score [6] | PBM binding z-score [7] | PBM binding z-score [8] | PBM binding z-score [9] | PBM binding z-score [10] |
| --- | --- | --- | --- | --- | --- | --- | --- | --- | --- | --- |
| CTCGAAAGGTCGGTTGAGGTGAGCATACGGATAA | 2.86 | 1.78 | -0.014 | 1.37 | -0.173 | 2.74 | 0.697 | 1.33 | 0.406 | 0.609 |
| AGAAGGAGGTTATTAAGATCAGGGAATTGCGGTC | 1.12 | 1.36 | 0.522 | 1.46 | 0.654 | 2.01 | 1.01 | 1.31 | 0.314 | 0.827 |
| GCGACTGGGGCATAAGCAGGTTACCATAACTTAA | -0.0719 | 0.177 | -0.305 | 0.583 | -0.304 | 1.24 | 1.62 | 2.1 | 0.29 | 1.26 |
| CCTAGCAGGCCAATCTGGGTAACTCAAGGCTTGA | -0.2 | -0.684 | -0.736 | -0.904 | -0.796 | 0.0569 | -0.0846 | -0.366 | -1.08 | -0.958 |
| TAGCCTAGGTCAGATAGGGCCAGTATACGCTATA | 2.49 | 0.979 | -0.0979 | 0.697 | -0.375 | 1.59 | 0.726 | 0.567 | -0.0576 | 0.283 |
| GCTCGGAGGACAAGGTCAGATCTTTGTCCGTAGA | 2.14 | 2.12 | -0.175 | 1.87 | -0.0535 | 2.68 | 0.835 | 1.44 | -0.124 | 0.769 |
| ACTACAGGGTCATCGTAGGCCAGAGTACGCACAG | 6.89 | 5.5 | 0.216 | 4.08 | 0.987 | 5.89 | 5.88 | 5.25 | 2.32 | 3.77 |
| ACAGACAGGTGAGTGAAGGGAACTCAGCTGGACG | 0.599 | 0.176 | -0.538 | -0.538 | -0.387 | -0.171 | 0.513 | -0.458 | -0.652 | -0.465 |
| AGAATAAGGTTATTAAGATCAGGGAATTGCGGTC | 1.43 | 1.6 | 0.352 | 1.32 | -0.02 | 2.42 | 1.12 | 1.67 | 0.45 | 1.38 |
| CCGACTGGGGCGTAAGGTTACCATAAGCCAGCCC | 0.247 | 1.35 | -0.338 | 0.704 | -1.25 | 1.35 | 1.19 | 2.42 | 0.143 | 1.7 |
| ATATGTAGGTTAAATCCGGGTCATTCAGGCTATG | 2.83 | 5.17 | 3.32 | 3.47 | 1.09 | 4.96 | 5.84 | 5.44 | 2.91 | 4.84 |
| TCTCGGAGGACACGAAGGTGAGAGCTTTCCAGAG | -0.0901 | -0.338 | -0.832 | -0.756 | -1.18 | -0.0332 | 0.00837 | 0.718 | 1.9 | 0.958 |
| CCTTACGGGTCACTGACCGGTTATAGCATTTGGA | 5.3 | 5.49 | 1.84 | 4.04 | 0.194 | 5 | 3.68 | 4.28 | 1.31 | 2.95 |
| ATATCTAGGTAAAGATAGTTCAGTGAATGCAAAT | 0.0166 | 3.97 | 0.545 | 0.556 | 0.365 | 2.2 | 3.15 | 1.99 | 1 | 1.6 |
| CGAACTAGGTCAAGCACAGTGAATCTCCGCACGC | 4.1 | 2.35 | 0.195 | 1.67 | -0.136 | 4.74 | 7.62 | 6.72 | 4.49 | 6.09 |
| ATCTCTAGGTTAAGTTCAGTGAAAGATCGATAGA | 1.78 | 2.76 | 1.8 | 1.49 | 1.76 | 2.41 | 1.87 | 2.34 | 1.11 | 1.83 |
